Measurements from PubChem BioAssay (NCI).
This is part of a sample that, as a whole, favours compounds with a hit. Of some 83,000 tested, about 20% had one in any assay.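 Single-concentration screen, 48 h exposure, 96-well plates. Endpoint: percent growth. Below 10 = active.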 Activity calls are given as the source filed them.

Assays:
Assay in all cases: NCI-60 one-dose screen, 48 h (100 = growth as untreated, 0 = no growth, -100 = all killed)
Conditions in all cases: 10 µM unless noted
[1] = test system: SK-MEL-2 melanoma
[2] = test system: SN12C renal
[3] = test system: UO-31 renal
[4] = test system: TK-10 renal
[5] = test system: ACHN renal
[6] = test system: CAKI-1 renal
[7] = test system: A498 renal
[8] = test system: CCRF-CEM leukemia
[9] = test system: MOLT-4 leukemia
[10] = test system: EKVX NSCLC

O=C(CCCCCCN1CC(=O)N2[C@H](c3ccc(Cl)cc3)c3[nH]c4ccccc4c3C[C@@H]2C1=O)NO
growth [1]: 66.1% (inactive)
growth [2]: 63.1% (inactive)
growth [3]: 57.9% (inactive)
growth [4]: 55.8% (inactive)
growth [5]: 84.4% (inactive)
growth [6]: 65.2% (inactive)
growth [7]: 78.9% (inactive)
growth [8]: 25.7% (inactive)
growth [9]: 4.87% (active)

N#C/C(=C\c1ccc([N+](=O)[O-])cc1)n1nnc2cc(F)c(F)cc21
growth [1]: 95.9% (inactive)
growth [2]: 4.63% (active)
growth [3]: -77.8% (active)
growth [4]: 6.11% (active)
growth [5]: -74.9% (active)
growth [6]: 6.07% (active)
growth [7]: 67.6% (inactive)
growth [8]: 4.63% (active)
growth [9]: 3.58% (active)

CCCC(CC)(C(=O)Nc1ccc2nc(C)cc(N)c2c1)C(=O)Nc1ccc2nc(C)cc(N)c2c1
growth [1]: 108% (inactive)
growth [10]: 101% (inactive)
growth [2]: 105% (inactive)
growth [4]: 96.5% (inactive)
growth [5]: 105% (inactive)
growth [6]: 91.9% (inactive)
growth [7]: 104% (inactive)
growth [8]: 99.9% (inactive)
growth [9]: 98.8% (inactive)

CN1CCN(Cc2ccc(NC(=O)c3cncc(C#Cc4cnc(N)c5ccc(F)cc45)c3)cc2C(F)(F)F)CC1
growth [1]: -55.1% (active)
growth [2]: 13.2% (inactive)
growth [3]: -3.87% (active)
growth [4]: 24.1% (inactive)
growth [5]: 6.63% (active)
growth [6]: 19.7% (inactive)
growth [7]: 25% (inactive)
growth [8]: -8.78% (active)
growth [9]: 13.1% (inactive)

C[C@H](CCCC(=O)NCC#CCN1CCN(C)CC1)[C@H]1CC[C@H]2[C@@H]3CC[C@@H]4CC(=O)CC[C@]4(C)[C@H]3CC[C@]12C
growth [1]: 103% (inactive)
growth [2]: 86% (inactive)
growth [3]: 64.5% (inactive)
growth [4]: 99% (inactive)
growth [5]: 105% (inactive)
growth [6]: 108% (inactive)
growth [7]: 75.4% (inactive)
growth [8]: 81.2% (inactive)
growth [9]: 84.3% (inactive)

COc1ccc(CCN2C(=O)/C(=C/c3ccc(C4Oc5ccccc5C5CC(c6ccccc6)=NN54)cc3)SC2=S)cc1 (stereo not given)
growth [1]: 103% (inactive)
growth [2]: 101% (inactive)
growth [3]: 80.7% (inactive)
growth [4]: 104% (inactive)
growth [5]: 102% (inactive)
growth [6]: 89.8% (inactive)
growth [7]: 115% (inactive)
growth [8]: 36.6% (inactive)
growth [9]: 100% (inactive)

CC1C(/C=N/NC(N)=S)C(C#N)(C#N)C1(C#N)C#N (stereo not given)
growth [1]: 114% (inactive)
growth [2]: 105% (inactive)
growth [3]: 82.4% (inactive)
growth [4]: 118% (inactive)
growth [5]: 103% (inactive)
growth [6]: 91.8% (inactive)
growth [7]: 103% (inactive)
growth [8]: 96.5% (inactive)
growth [9]: 88.8% (inactive)

CO[C@H]1CC(=O)n2c3ccccc3c3c4c(c5c6ccccc6n1c5c32)C(=O)NC4=O
growth [1]: 70.5% (inactive)
growth [2]: 65.6% (inactive)
growth [3]: 71.3% (inactive)
growth [4]: 37.3% (inactive)
growth [5]: 68.1% (inactive)
growth [6]: 58.1% (inactive)
growth [7]: 56.2% (inactive)
growth [8]: 78.3% (inactive)
growth [9]: 74.9% (inactive)

C=CCN1C(=O)c2cccc3c(N4CCOCC4)ccc(c23)C1=O
growth [1]: -28.1% (active)
growth [2]: 17% (inactive)
growth [3]: -3.07% (active)
growth [4]: -12.9% (active)
growth [5]: 18.6% (inactive)
growth [6]: -39.5% (active)
growth [7]: -57% (active)
growth [8]: -7.18% (active)
growth [9]: -21.2% (active)

CN(C)S(=O)(=O)Oc1ccc(-c2sc3cc(OS(=O)(=O)N(C)C)ccc3c2C(=O)c2ccc(OCCN3CCCCC3)cc2)cc1
growth [1]: 75.5% (inactive)
growth [2]: 87.1% (inactive)
growth [3]: 43.6% (inactive)
growth [4]: 79% (inactive)
growth [5]: 32.3% (inactive)
growth [6]: 73.4% (inactive)
growth [7]: 85.2% (inactive)
growth [8]: 18.8% (inactive)
growth [9]: 36.6% (inactive)

Clc1ccccc1-c1cnn2cc(-c3ccccc3)cnc12
growth [1]: 101% (inactive)
growth [2]: 79.5% (inactive)
growth [4]: 89.1% (inactive)
growth [5]: 74.1% (inactive)
growth [6]: 81.4% (inactive)
growth [7]: 72% (inactive)
growth [8]: 89.2% (inactive)
growth [9]: 83.7% (inactive)

CCOC(=O)c1c(C)nc2ccccc2c1/C=C/c1cccs1
growth [1]: 63.6% (inactive)
growth [2]: 78.4% (inactive)
growth [3]: 63.6% (inactive)
growth [4]: 90.2% (inactive)
growth [5]: 76.5% (inactive)
growth [6]: 63% (inactive)
growth [7]: 84.5% (inactive)
growth [8]: 76.4% (inactive)
growth [9]: 49.4% (inactive)

O=C1Nc2ccccc2/C1=C/c1cccn1C(=O)c1ccc(Cl)s1
growth [1]: 86.7% (inactive)
growth [2]: 86.2% (inactive)
growth [3]: 65.1% (inactive)
growth [4]: 50.6% (inactive)
growth [5]: 47.7% (inactive)
growth [6]: 64% (inactive)
growth [7]: 67.4% (inactive)
growth [8]: 26.6% (inactive)
growth [9]: 30.3% (inactive)

CC(=O)/C(=C/c1ccc([N+](=O)[O-])cc1)C(=O)c1ccccc1
growth [1]: 89.4% (inactive)
growth [2]: 91.6% (inactive)
growth [3]: 69.1% (inactive)
growth [4]: 87.8% (inactive)
growth [5]: 83.8% (inactive)
growth [6]: 96.3% (inactive)
growth [7]: 112% (inactive)
growth [8]: 33.7% (inactive)
growth [9]: 21.4% (inactive)

COc1ccc2c(c1)/C(=N/c1n[nH]c(=S)s1)C(=O)N2
growth [1]: 105% (inactive)
growth [10]: 98.6% (inactive)
growth [2]: 97.8% (inactive)
growth [4]: 115% (inactive)
growth [5]: 83.6% (inactive)
growth [6]: 78.4% (inactive)
growth [7]: 89.9% (inactive)
growth [8]: 44.5% (inactive)
growth [9]: 76.2% (inactive)

Nc1ncnc2c1N=C(c1ccc3c(c1)OCO3)CC(c1cccc(Nc3ccnc4cc(C(F)(F)F)ccc34)c1)N2 (stereo not given)
growth [1]: 88% (inactive)
growth [2]: 75.5% (inactive)
growth [3]: 76.9% (inactive)
growth [4]: 99% (inactive)
growth [5]: 98.3% (inactive)
growth [6]: 78.4% (inactive)
growth [7]: 74.5% (inactive)
growth [8]: 64.8% (inactive)
growth [9]: 93.5% (inactive)

N#Cc1c(-c2ccccc2)nc(SCc2nnc(-c3ccc(Cl)cc3)o2)[nH]c1=O
growth [1]: 80.4% (inactive)
growth [2]: 97.6% (inactive)
growth [3]: 74.6% (inactive)
growth [4]: 90.6% (inactive)
growth [5]: 109% (inactive)
growth [6]: 93.6% (inactive)
growth [7]: 107% (inactive)
growth [8]: 85.5% (inactive)
growth [9]: 79.9% (inactive)

COc1ccc(Oc2nc(Nc3ccc(N4CCOCC4)cc3)ncc2NC(=O)Nc2cc(OC)cc(OC)c2)cc1
growth [1]: 17.8% (inactive)
growth [2]: -12.7% (active)
growth [3]: 47.8% (inactive)
growth [4]: 28.4% (inactive)
growth [5]: 17.4% (inactive)
growth [6]: 16.3% (inactive)
growth [7]: 9.34% (active)
growth [8]: 65% (inactive)
growth [9]: 36.8% (inactive)

COC(=O)CCC/C=C\C[C@H]1C=CC(=O)/C1=C/C[C@@H](O)C/C=C\CC(F)(F)F
growth [1]: -3.66% (active)
growth [2]: -6.2% (active)
growth [3]: -68.9% (active)
growth [4]: -2.5% (active)
growth [5]: -47.7% (active)
growth [6]: 1.42% (active)
growth [7]: 109% (inactive)
growth [8]: -9.32% (active)
growth [9]: 2.73% (active)

CC1=CCC(OC(=O)C(C)(C)CC(O)(C(C)O)C(O)C2(C)C=CC(Cc3ccc(C(C)C)cc3)(C(C)C)CC2)(C(C)C)CC1 (stereo not given)
growth [1]: 110% (inactive)
growth [2]: 105% (inactive)
growth [3]: 81.5% (inactive)
growth [4]: 86.4% (inactive)
growth [5]: 102% (inactive)
growth [6]: 94.6% (inactive)
growth [7]: 76.2% (inactive)
growth [8]: 79.2% (inactive)
growth [9]: 94.1% (inactive)

CCCCNC(=O)Oc1ccc(/C(=C(/C)Cc2ccc(OC)cc2)c2ccc(OCCN3CCCCCC3)cc2)cc1
growth [1]: 102% (inactive)
growth [2]: 71% (inactive)
growth [3]: 57.6% (inactive)
growth [4]: 83.1% (inactive)
growth [5]: 102% (inactive)
growth [6]: 83.5% (inactive)
growth [7]: 98.3% (inactive)
growth [8]: 47.7% (inactive)
growth [9]: 45% (inactive)

CCSc1oc(C)nc1[P+](c1ccccc1)(c1ccccc1)c1ccccc1
growth [1]: 50% (inactive)
growth [2]: 27.7% (inactive)
growth [3]: 82.3% (inactive)
growth [4]: 48.1% (inactive)
growth [5]: 83.4% (inactive)
growth [6]: 70.6% (inactive)
growth [7]: 19.3% (inactive)
growth [8]: 37.7% (inactive)
growth [9]: 38.4% (inactive)

O=C(O)c1cn(C2CC2)c2cc(N3CCN(C(=O)Nc4nc(-c5ccc(Br)cc5)cs4)CC3)c(F)cc2c1=O
growth [1]: -17% (active)
growth [2]: 6.36% (active)
growth [3]: 14% (inactive)
growth [4]: 34.9% (inactive)
growth [5]: 17% (inactive)
growth [6]: 42.4% (inactive)
growth [7]: -7.91% (active)
growth [8]: 6.67% (active)
growth [9]: 8.35% (active)

CN1CCN(CCOc2ccc(-c3cnc4c(-c5ccc(F)cc5)cnn4c3)cc2)CC1
growth [1]: 81.8% (inactive)
growth [2]: 61.6% (inactive)
growth [3]: 32.3% (inactive)
growth [4]: 75.1% (inactive)
growth [5]: 46.6% (inactive)
growth [6]: 45.5% (inactive)
growth [7]: 74.9% (inactive)
growth [8]: 17.6% (inactive)
growth [9]: 8.99% (active)

CCCCC#Cc1c(I)n(C)c(=O)[nH]c1=O
growth [1]: 63.2% (inactive)
growth [2]: 39.4% (inactive)
growth [3]: -78% (active)
growth [4]: 50% (inactive)
growth [5]: -75.7% (active)
growth [6]: -54.2% (active)
growth [7]: 94.2% (inactive)
growth [8]: -51.4% (active)
growth [9]: -61.1% (active)

O=C(NNC(=O)c1nc2cc(F)ccc2n2cccc12)c1cnccn1
growth [1]: 67.1% (inactive)
growth [2]: 40.2% (inactive)
growth [4]: 62.7% (inactive)
growth [5]: 26% (inactive)
growth [6]: 27.9% (inactive)
growth [7]: 19.9% (inactive)
growth [8]: 17.1% (inactive)
growth [9]: 15% (inactive)

COC1=C(C)C(=O)N2[C@@H]1[C@H](c1ccccc1)OC21C=CC(=O)C=C1
growth [1]: 11.1% (inactive)
growth [2]: 0.448% (active)
growth [3]: -42.9% (active)
growth [4]: 20.8% (inactive)
growth [5]: -29.3% (active)
growth [6]: -59.6% (active)
growth [7]: 92.7% (inactive)
growth [8]: -19.7% (active)
growth [9]: -4.79% (active)

COC(=O)/C=C1/SC(=Nc2ccc([N+](=O)[O-])cc2)N(CCc2c[nH]c3ccc(O)cc23)C1=O
growth [1]: 39.7% (inactive)
growth [2]: 45.8% (inactive)
growth [3]: 53.5% (inactive)
growth [4]: 85.2% (inactive)
growth [5]: 53.4% (inactive)
growth [6]: 71.4% (inactive)
growth [7]: 80.5% (inactive)
growth [8]: 10.9% (inactive)
growth [9]: 10.9% (inactive)
